Results from the supplement of paper PMC12819154, “High-throughput peptide-centric local stability assay extends protein–ligand identification to membrane proteins, tissues and bacteria” (Nature Structural & Molecular Biology, 2025).

compound: Nc1ncnc2c1ncn2[C@@H]1O[C@H](COP(=O)(O)OP(=O)(O)OP(=O)(O)O)[C@@H](O)[C@H]1O [adenosine 5'-triphosphate]; experiment: log2 fold change of tryptic peptide abundance, ligand vs vehicle (limited proteolysis) (log2 ratio); higher = more trypsin-susceptible (destabilized); conditions: ligand concentration: 5 mM; sample: E. coli desalted lysate; replicate design: treated before aliquoting
Experimental: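 HT-PELSA: desalted E. coli K-12 BW25113 lysate (with 12 mM MgCl2) incubated with 5 mM ATP (pH 7) or water for 30 min at 25 C, then a 4 min trypsin pulse at 22 C. Peptides were quantified by DIA-MS (4 replicates). Value is the peptide log2 fold change (treated/control); negative = stabilized. Scale: negative = ligand-stabilized region.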
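Note: lysate desalted by size exclusion to strip endogenous ATP, peptide intensities built from DIA-NN precursor signals, and peptides missing any value discarded before comparison.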

Sequence of UniProt P32134 (P32134 whole entry): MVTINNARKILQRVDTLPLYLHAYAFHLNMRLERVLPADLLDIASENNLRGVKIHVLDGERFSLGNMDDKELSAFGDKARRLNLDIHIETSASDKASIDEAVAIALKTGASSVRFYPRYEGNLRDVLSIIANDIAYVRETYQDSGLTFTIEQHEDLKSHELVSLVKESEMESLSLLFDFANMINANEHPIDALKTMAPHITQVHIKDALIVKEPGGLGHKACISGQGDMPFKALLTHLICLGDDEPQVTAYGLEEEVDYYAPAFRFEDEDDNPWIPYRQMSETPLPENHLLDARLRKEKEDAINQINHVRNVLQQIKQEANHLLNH
Sequence of UniProt P37025 (P37025 whole entry): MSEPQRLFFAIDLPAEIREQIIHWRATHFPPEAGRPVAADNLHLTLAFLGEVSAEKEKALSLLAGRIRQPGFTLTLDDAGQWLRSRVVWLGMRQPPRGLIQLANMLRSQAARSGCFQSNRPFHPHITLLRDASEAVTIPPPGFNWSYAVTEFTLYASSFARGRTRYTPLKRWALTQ
Sequence of UniProt P0AFI5 (P0AFI5 whole entry): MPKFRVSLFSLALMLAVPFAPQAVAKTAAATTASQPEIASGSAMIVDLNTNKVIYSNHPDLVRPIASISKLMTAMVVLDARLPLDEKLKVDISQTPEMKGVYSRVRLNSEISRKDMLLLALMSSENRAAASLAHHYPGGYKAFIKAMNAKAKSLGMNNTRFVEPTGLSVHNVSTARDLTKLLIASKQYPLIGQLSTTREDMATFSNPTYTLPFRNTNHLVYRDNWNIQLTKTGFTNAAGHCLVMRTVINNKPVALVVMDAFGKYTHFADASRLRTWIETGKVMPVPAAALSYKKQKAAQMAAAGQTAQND
Sequence of UniProt P15254 (P15254 whole entry): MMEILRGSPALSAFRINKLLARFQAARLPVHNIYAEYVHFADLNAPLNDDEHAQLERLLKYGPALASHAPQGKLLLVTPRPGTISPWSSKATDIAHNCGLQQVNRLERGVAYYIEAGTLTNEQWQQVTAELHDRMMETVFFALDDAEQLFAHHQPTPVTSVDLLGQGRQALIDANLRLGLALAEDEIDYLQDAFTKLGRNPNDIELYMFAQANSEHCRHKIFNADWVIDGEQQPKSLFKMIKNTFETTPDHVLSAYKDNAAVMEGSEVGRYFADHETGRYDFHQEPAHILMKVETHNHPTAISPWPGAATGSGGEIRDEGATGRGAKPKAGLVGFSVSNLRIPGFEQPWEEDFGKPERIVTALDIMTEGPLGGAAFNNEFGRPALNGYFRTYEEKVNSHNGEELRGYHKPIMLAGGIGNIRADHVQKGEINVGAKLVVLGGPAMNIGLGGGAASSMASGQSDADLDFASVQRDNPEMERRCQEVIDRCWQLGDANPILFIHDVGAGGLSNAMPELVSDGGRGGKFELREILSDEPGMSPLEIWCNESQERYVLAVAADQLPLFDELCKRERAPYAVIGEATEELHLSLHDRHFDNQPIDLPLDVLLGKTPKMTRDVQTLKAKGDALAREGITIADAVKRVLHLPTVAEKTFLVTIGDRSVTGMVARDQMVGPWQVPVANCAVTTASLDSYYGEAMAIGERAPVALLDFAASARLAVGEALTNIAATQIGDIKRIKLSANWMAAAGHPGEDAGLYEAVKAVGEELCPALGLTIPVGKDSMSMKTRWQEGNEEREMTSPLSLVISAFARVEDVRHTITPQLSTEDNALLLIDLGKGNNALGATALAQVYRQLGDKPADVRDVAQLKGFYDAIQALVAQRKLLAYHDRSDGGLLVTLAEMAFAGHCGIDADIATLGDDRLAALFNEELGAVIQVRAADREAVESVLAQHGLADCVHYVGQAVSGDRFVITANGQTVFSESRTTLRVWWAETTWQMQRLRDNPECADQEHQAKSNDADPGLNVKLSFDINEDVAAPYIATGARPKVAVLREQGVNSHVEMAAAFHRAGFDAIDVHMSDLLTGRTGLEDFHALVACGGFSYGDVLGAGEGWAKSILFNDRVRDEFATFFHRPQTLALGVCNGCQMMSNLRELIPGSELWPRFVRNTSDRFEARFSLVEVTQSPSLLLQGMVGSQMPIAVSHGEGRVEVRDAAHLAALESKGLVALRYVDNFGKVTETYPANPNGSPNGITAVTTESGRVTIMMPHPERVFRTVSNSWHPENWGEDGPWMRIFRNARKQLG
Sequence of UniProt P77302 (P77302 whole entry): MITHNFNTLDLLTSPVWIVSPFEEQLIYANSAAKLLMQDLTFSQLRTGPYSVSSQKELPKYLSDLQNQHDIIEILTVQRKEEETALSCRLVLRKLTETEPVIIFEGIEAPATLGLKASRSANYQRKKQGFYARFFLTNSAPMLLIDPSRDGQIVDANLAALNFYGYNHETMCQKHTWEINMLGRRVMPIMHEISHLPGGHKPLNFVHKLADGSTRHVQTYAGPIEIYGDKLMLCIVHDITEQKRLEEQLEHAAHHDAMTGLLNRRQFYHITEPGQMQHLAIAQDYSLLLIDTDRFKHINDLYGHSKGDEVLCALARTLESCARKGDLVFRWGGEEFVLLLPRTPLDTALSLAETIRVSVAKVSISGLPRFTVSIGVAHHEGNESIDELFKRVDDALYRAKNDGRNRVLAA
Sequence of UniProt P0ABM9 (P0ABM9 whole entry): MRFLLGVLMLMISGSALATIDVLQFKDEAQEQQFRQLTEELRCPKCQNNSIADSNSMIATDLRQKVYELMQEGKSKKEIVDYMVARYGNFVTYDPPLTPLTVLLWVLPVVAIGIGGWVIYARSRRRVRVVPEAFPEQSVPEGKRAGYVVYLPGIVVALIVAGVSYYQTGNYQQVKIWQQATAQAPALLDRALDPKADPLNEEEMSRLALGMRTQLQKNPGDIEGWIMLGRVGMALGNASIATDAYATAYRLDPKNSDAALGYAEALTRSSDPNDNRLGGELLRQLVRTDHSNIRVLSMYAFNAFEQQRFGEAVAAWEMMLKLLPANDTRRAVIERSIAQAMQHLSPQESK
Sequence of UniProt P52108 (P52108 whole entry): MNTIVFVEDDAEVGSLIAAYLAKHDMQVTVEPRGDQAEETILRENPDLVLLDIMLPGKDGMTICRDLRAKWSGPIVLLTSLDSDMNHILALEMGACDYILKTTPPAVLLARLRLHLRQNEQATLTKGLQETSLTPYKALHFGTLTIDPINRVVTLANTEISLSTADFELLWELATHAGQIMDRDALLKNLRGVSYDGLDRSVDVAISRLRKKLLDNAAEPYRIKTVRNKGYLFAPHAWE
Sequence of UniProt P77735 (P77735 whole entry): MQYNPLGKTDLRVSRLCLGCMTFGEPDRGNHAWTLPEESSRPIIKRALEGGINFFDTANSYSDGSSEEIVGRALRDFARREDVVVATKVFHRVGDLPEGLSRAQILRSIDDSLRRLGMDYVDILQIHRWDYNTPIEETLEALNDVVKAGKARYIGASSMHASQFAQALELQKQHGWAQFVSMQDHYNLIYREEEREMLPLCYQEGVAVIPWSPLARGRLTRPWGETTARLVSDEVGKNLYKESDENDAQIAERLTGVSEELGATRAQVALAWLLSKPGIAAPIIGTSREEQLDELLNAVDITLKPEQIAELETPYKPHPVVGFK
Sequence of UniProt P39187 (P39187 whole entry): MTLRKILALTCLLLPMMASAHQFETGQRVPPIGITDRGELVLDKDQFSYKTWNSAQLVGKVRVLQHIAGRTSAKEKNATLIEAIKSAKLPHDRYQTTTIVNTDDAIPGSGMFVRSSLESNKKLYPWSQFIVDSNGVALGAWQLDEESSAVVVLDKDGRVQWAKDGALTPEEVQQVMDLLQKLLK
Sequence of UniProt P06989 (P06989 whole entry): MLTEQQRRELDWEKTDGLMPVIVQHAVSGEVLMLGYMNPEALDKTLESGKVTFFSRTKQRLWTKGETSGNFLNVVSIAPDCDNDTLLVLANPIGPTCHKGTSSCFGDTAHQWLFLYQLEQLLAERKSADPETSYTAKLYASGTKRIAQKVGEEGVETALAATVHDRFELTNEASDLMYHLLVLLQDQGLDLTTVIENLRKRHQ
Sequence of UniProt P07109 (P07109 whole entry): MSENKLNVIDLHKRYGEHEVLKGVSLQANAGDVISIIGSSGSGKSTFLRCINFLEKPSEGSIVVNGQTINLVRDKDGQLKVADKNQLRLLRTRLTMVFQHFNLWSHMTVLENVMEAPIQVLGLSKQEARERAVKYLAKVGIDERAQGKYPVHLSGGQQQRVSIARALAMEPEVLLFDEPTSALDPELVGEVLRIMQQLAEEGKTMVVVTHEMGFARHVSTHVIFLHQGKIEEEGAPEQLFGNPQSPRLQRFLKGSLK
Sequence of UniProt P09169 (P09169 whole entry): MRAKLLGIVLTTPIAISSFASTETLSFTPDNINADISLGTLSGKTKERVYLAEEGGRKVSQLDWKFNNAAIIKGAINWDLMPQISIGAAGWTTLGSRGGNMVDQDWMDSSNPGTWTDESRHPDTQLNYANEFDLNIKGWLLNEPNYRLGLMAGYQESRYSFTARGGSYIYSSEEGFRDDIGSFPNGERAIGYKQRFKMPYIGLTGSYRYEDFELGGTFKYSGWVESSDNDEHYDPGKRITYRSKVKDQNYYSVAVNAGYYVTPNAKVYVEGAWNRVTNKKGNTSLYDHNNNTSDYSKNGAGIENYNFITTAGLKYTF
Sequence of UniProt P77252 (P77252 whole entry): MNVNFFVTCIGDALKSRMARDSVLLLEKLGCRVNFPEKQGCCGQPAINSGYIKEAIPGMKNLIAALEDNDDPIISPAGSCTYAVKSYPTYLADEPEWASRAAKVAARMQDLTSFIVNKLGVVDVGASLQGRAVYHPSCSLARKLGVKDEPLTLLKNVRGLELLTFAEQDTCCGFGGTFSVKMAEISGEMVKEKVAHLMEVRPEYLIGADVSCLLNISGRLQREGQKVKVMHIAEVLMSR
Sequence of UniProt P06966 (P06966 whole entry): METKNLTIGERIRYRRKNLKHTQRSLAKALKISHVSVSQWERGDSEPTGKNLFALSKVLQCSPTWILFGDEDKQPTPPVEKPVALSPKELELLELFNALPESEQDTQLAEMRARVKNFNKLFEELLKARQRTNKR

| Target | log2 fold change |
| --- | --- |
| UniProt P32125 (peptide sequence: AGAAQTIVASQQR, peptide start residue: 63) | -0.686 |
| UniProt P32134 (peptide sequence: ACISGQGDMPFK, peptide start residue: 221) | -1.02 |
| UniProt P26281 (peptide sequence: ALGDIPESHILTVSSFYR, peptide start residue: 25) | -3.29 |
| UniProt P33029 (peptide sequence: AHQALLTDR, peptide start residue: 38) | -0.503 |
| UniProt P77302 (peptide sequence: KEEETALSCR, peptide start residue: 80) | -1.39 |
| UniProt P39180 (peptide sequence: NLNGQNGTISLR, peptide start residue: 603) | 0.735 |
| UniProt P18775 (peptide sequence: IAHAVDSAIPTK, peptide start residue: 42) | -0.536 |
| UniProt P06989 (peptide sequence: KSADPETSYTAK, peptide start residue: 126) | -0.912 |
| UniProt P77735 (peptide sequence: LGMDYVDILQIHR, peptide start residue: 116) | -0.843 |
| UniProt P37025 (peptide sequence: VVWLGMR, peptide start residue: 87) | -0.685 |
| UniProt P0ABM9 (peptide sequence: DEAQEQQFR, peptide start residue: 27) | 0.867 |
| UniProt P52108 (peptide sequence: KKLLDNAAEPYR, peptide start residue: 211) | 0.266 |
| UniProt P0AFU8 (peptide sequence: FSDEIGGHLMSGHIMTTAEVAK, peptide start residue: 90) | 0.559 |
| UniProt P45799 (peptide sequence: SLQKPTILNVETVAR, peptide start residue: 4) | -1.1 |
| UniProt P77252 (peptide sequence: DEPLTLLK, peptide start residue: 148) | 0.328 |
| UniProt P0AFI5 (peptide sequence: YTHFADASR, peptide start residue: 264) | -0.35 |

| Target | log2 fold change |
| --- | --- |
| UniProt P23883 (peptide sequence: ALSLAIENR, peptide start residue: 13) | -2.59 |
| UniProt P77148 (peptide sequence: ILLGEYFR, peptide start residue: 100) | -0.452 |
| UniProt P15254 (peptide sequence: QALIDANLR, peptide start residue: 169) | -0.778 |
| UniProt P39187 (peptide sequence: VLQHIAGR, peptide start residue: 63) | 0.842 |
| UniProt P0AA39 (peptide sequence: NILQSGER, peptide start residue: 198) | -0.653 |
| UniProt P76346 (peptide sequence: LHHANDTDSFSATNVH, peptide start residue: 250) | 0.288 |
| UniProt P24173 (peptide sequence: IKLPWGAPHEEER, peptide start residue: 213) | -0.445 |
| UniProt P28861 (peptide sequence: ETAAGSLTGR, peptide start residue: 175) | -1.31 |
| UniProt P07109 (peptide sequence: YGEHEVLK, peptide start residue: 15) | -1.13 |
| UniProt P06966 (peptide sequence: ISHVSVSQWER, peptide start residue: 32) | -1 |
| UniProt P33599 (peptide sequence: QDLEMEALTFKPEEWGMKR, peptide start residue: 186) | -1.6 |
| UniProt P31660 (peptide sequence: SGNDLHYR, peptide start residue: 38) | 1.29 |
| UniProt P30014 (peptide sequence: TAVLFCEIVNR, peptide start residue: 190) | -2.04 |
| UniProt P04968 (peptide sequence: EALLAVTIPEEK, peptide start residue: 338) | 0.397 |
| UniProt P09169 (peptide sequence: MPYIGLTGSYR, peptide start residue: 198) | 1.26 |
